# Measurements taken from PubChem BioAssay AID1345085 (National Center for Advancing Translational Sciences (NCATS), 2018).
# Results filed as inconclusive are left out. The source made the active and inactive calls. Calls come from the whole dose curve; as a rule, active = well fitted cell-killing curve with a large enough effect; inconclusive = small, poorly fitted or top-dose-only effect, or effect the other way; inactive = no such curve, though single readings can be large or run the other way.
# Tested on: CAOV3
# Assay: Confirmatory qHTS for gynecologic anti-cancer compounds from libraries of approved drugs and bioactive compounds; note: nearly all actives have a fitted effect of over 55% in size
# Settings: gynecologic cancer cell panel viability, ATPlite luminescence, 48 h; series mostly up to 57.6 µM; activity change, negative = viability loss: at the top concentration
# Procedure, shortened: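 IC50 values derive from an ATPlite ATP-content luminescence assay following 48 h treatment at 37 C. Each compound ran as an 11-concentration, threefold series (57.5 uM to 0.977 nM); HEK 293T served as control line for selectivity index.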
# % is set by controls: 0 for no effect and ±100 for the full control effect; potency is the fitted concentration of half-maximal effect.
SMILES,Potency,"activity change, negative = viability loss"
COc1cc2c(Oc3ccc(-c4cnc(Nc5ccc(F)cc5)n(C)c4=O)cc3F)ccnc2cc1OCCCN1CCOCC1,19.3 µM (active),
CS(=O)(=O)c1ccc(C(=O)Nc2ccc(Cl)c(-c3ccccn3)c2)c(Cl)c1,,25.6% (inactive)
Cc1ccc(C(N)=O)cc1Nc1nccc(-c2cn(C(C)C)c3cnccc23)n1,17.2 µM (active),
COc1cc(C(=O)N2CCC(N3CCN(C)CC3)CC2)ccc1Nc1ncc2c(n1)N(C)c1ccccc1C(=O)N2C,10.9 µM (active),
Cc1cc(CN2CCN(c3c(Br)cnc4nc(-c5ccc(N6CCN(C)CC6)cc5)[nH]c34)CC2)no1,13.7 µM (active),
COc1ccc(CCC(=O)c2c(O)cc(O[C@@H]3O[C@H](CO)[C@@H](O)[C@H](O)[C@H]3O[C@@H]3O[C@@H](C)[C@H](O)[C@@H](O)[C@H]3O)cc2O)cc1O,,12.1% (inactive)
C=CC(=O)Nc1cccc(Oc2nc(Nc3ccc(N4CCN(C)CC4)cc3)ncc2Cl)c1,19.3 µM (active),
C[C@]12CCC(=O)C=C1[C@@H]1C[C@@H]1[C@H]1[C@@H]3[C@@H]4C[C@@H]4[C@@]4(CCC(=O)O4)[C@@]3(C)CC[C@@H]12,,7.13% (inactive)
CCN1CCN(Cc2ccc(-c3cc4c(NC(C)c5ccccc5)ncnc4[nH]3)cc2)CC1 (centres undefined),27.3 µM (active),
CCC1C(=O)N(C)c2cnc(Nc3ccc(C(=O)NC4CCN(C)CC4)cc3OC)nc2N1C1CCCC1 (centres undefined),4.85 µM (active),
NC1(c2ccc(-c3nc4ccn5c(=O)[nH]nc5c4cc3-c3ccccc3)cc2)CCC1,,4.9% (inactive)
O=C(NOC[C@H](O)CO)c1ccc(F)c(F)c1Nc1ccc(I)cc1F,,-17% (inactive)
Cc1cc(Nc2nc(N[C@@H](C)c3ncc(F)cn3)ncc2Cl)n[nH]1,7.69 µM (active),
COc1ccc2c(c1)c(CC(=O)O)c(C)n2C(=O)c1ccc(Cl)cc1,,11.3% (inactive)
Cc1cc(C2CCCCC2)n(O)c(=O)c1,12.5 µM (active),
Cc1cc(Nc2cc(N3CCN(C)CC3)nc(/C=C/c3ccccc3)n2)n[nH]1,7.69 µM (active),
Cc1nc(N)sc1-c1ccnc(Nc2ccc(N3CCOCC3)cc2)n1,3.43 µM (active),

SMILES,Potency,"activity change, negative = viability loss"
OCCNC1CCCc2c1[nH]c1ccc(-c3ccccc3)cc21 (centres undefined),24.3 µM (active),
CN(C)C(CCOc1cccc2ccccc12)c1ccccc1 (centres undefined),30.6 µM (active),
CCOc1ccc(Nc2nc(-c3c(C)nc4ccccn34)cs2)cc1,,-9.28% (inactive)
CCN1CCN(Cc2ccc(Nc3ncc(F)c(-c4cc(F)c5nc(C)n(C(C)C)c5c4)n3)nc2)CC1,,-8.37% (inactive)
CCCc1nn(C)c2c(=O)[nH]c(-c3cc(S(=O)(=O)N4CCN(C)CC4)ccc3OCC)nc12,,-0.31% (inactive)
COc1ccc2c(c1OC)C(=O)O[C@@H]2[C@H]1c2c(cc3c(c2OC)OCO3)CCN1C,,12.3% (inactive)
NC(=O)Nc1cc(-c2cccc(F)c2)sc1C(=O)NC1CCCNC1 (centres undefined),1.22 µM (active),
CCCCc1oc2ccccc2c1C(=O)c1cc(I)c(OCCN(CC)CC)c(I)c1,79.4 µM (active),
CN1CCN(CCOc2cc(OC3CCOCC3)c3c(Nc4c(Cl)ccc5c4OCO5)ncnc3c2)CC1,,-11.2% (inactive)
Cc1cc(Nc2cc(N3CCN(C)CC3)nc(Sc3ccc(NC(=O)C4CC4)cc3)n2)n[nH]1,,5.82% (inactive)
Nc1ccc(-c2ccc3ncc4ccc(=O)n(-c5cccc(C(F)(F)F)c5)c4c3c2)cn1,3.43 µM (active),
COCCOc1ccc2c(c1)ncn2-c1ccc2cccc(N3CCC(N)CC3)c2n1,,-10.6% (inactive)
CC(C)C[C@H](NC(=O)[C@H](Cc1ccccc1)NC(=O)c1cnccn1)B(O)O,0.0769 µM (active),
CNc1nccc(-c2cccnc2Oc2cc(C(=O)Nc3cccc(C(F)(F)F)c3)ccc2C)n1,24.3 µM (active),
CC(C)C[C@H](NC(=O)[C@@H](NC(=O)c1cccc(-c2ccccc2)n1)[C@@H](C)O)B(O)O,0.172 µM (active),
CC(C)Oc1ccc2c(=O)c(-c3ccccc3)coc2c1,15.3 µM (active),
Cc1nc(Nc2n[nH]c3c2CN(C(=O)NC(CN(C)C)c2ccccc2)C3(C)C)c2sccc2n1 (centres undefined),0.306 µM (active),
